A number with no mark means an inactive call.
compound: C#CCNC(=O)CCSSCCC(=O)NCCc1ccc(C=O)c(C=O)c1; test: lysine labeling ratio R10:1 (500 µM / 50 µM probe), SILAC-ABPP in living cells; higher = lower intrinsic lysine reactivity toward the probe, active = 2 or less; conditions: HeLa; probe concentrations 500 vs 50 µM
Method in brief: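 SILAC light and heavy living HeLa cells in PBS at room temperature were labelled with 50 µM or 500 µM of an alkyne-tagged, disulfide-linked lysine probe, with forward and reverse label swaps. Mixed lysates were clicked to biotin-azide, trypsin-digested, captured on neutravidin, DTT-released, alkylated and analysed by LC-MS/MS on a TIMS-TOF Pro. R is the filtered median high-probe/low-probe MS1 peptide ratio per lysine, then the median across forward and reverse replicates. Ratios are capped at 20.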

UniProt P21333, sequence (P21333 whole entry): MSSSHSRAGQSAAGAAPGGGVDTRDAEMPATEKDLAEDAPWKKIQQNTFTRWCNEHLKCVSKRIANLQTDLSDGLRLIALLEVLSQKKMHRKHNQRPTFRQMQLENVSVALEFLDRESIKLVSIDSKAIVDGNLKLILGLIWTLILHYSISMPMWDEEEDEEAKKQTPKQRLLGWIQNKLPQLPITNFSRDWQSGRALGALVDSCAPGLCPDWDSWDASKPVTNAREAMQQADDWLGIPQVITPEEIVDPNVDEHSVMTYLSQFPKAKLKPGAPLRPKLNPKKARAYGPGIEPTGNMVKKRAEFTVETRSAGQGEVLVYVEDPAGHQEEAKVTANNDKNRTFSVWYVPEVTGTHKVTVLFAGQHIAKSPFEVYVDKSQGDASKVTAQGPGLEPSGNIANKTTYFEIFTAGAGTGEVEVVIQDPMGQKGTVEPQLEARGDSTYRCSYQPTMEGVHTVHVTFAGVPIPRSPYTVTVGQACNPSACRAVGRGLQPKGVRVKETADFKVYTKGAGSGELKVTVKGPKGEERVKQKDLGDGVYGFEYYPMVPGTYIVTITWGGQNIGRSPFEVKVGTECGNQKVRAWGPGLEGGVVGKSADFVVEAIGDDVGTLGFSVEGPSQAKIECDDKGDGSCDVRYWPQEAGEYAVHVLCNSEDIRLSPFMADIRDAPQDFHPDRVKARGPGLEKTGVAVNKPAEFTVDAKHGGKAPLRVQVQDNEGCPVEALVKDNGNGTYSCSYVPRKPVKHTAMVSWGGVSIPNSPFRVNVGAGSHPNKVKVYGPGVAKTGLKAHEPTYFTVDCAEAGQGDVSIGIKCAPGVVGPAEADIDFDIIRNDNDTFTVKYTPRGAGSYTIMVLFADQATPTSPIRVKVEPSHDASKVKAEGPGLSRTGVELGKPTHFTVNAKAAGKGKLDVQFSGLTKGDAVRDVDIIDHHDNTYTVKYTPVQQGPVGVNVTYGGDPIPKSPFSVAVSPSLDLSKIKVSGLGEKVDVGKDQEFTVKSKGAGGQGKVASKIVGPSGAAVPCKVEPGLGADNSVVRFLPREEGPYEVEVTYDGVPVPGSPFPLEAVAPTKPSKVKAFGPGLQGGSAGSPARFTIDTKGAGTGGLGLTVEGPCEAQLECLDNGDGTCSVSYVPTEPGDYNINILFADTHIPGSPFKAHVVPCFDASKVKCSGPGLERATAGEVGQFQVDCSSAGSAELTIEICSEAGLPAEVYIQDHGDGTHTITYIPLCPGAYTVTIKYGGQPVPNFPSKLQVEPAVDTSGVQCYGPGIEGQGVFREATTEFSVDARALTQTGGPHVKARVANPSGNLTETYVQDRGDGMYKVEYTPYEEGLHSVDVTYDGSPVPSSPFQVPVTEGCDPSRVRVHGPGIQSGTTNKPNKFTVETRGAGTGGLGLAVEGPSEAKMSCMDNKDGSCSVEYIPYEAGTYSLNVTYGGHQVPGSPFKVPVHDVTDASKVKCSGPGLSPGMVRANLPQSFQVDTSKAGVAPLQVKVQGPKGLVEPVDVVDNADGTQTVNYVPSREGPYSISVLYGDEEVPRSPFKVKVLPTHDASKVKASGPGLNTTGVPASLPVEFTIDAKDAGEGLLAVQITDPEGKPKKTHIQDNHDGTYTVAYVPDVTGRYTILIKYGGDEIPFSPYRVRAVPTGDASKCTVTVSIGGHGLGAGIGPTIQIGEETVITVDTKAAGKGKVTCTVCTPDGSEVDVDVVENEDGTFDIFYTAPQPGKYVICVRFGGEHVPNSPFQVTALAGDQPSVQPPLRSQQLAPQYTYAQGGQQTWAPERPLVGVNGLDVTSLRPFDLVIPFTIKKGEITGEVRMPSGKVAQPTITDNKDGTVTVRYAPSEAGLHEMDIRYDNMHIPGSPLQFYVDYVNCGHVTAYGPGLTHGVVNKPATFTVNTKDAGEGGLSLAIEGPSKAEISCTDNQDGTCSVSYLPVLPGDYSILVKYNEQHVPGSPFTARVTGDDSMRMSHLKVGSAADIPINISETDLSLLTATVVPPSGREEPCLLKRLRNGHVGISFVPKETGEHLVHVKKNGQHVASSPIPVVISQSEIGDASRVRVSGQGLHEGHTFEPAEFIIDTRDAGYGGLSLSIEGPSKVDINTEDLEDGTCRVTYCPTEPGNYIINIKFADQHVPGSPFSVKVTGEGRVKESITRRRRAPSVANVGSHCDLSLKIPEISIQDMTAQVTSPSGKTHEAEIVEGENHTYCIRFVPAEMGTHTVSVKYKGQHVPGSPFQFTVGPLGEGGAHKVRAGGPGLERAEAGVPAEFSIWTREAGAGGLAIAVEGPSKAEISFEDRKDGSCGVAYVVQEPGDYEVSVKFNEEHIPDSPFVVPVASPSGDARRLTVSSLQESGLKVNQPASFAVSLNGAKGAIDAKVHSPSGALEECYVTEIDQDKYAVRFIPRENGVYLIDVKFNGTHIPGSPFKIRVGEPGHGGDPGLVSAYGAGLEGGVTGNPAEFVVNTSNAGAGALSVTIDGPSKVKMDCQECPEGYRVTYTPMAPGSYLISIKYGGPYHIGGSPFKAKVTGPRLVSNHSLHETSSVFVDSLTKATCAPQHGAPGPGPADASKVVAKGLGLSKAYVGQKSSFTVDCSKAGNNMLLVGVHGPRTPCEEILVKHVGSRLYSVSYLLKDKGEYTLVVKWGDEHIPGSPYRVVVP
UniProt P23229, sequence (P23229 whole entry): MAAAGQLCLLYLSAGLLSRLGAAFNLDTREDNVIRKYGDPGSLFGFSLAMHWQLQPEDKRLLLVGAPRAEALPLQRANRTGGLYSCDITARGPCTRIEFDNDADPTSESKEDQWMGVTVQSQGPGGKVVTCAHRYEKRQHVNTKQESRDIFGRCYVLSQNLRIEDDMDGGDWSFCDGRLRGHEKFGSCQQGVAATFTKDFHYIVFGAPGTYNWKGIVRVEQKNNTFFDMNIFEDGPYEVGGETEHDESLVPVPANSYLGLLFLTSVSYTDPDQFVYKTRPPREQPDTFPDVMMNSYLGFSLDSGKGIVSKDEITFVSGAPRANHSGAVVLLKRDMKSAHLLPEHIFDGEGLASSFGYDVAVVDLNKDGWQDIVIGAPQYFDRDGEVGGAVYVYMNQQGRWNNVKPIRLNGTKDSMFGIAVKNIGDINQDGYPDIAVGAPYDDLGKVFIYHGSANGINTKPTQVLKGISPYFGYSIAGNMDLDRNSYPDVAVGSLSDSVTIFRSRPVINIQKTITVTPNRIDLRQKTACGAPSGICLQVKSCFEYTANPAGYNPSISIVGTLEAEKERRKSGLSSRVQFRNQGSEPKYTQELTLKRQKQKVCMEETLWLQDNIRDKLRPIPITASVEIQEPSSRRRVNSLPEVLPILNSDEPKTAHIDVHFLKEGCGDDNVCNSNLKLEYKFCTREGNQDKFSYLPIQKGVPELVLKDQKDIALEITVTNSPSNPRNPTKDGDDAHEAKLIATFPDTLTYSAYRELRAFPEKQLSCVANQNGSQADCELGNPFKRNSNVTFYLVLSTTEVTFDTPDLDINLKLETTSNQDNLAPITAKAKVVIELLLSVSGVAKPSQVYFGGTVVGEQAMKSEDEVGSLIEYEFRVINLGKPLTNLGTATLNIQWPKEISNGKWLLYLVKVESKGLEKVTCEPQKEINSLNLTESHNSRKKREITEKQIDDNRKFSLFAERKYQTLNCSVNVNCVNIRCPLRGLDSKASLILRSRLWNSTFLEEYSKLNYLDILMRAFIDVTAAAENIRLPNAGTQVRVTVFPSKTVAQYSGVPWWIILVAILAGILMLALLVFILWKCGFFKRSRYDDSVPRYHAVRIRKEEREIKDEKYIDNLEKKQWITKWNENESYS
UniProt O43854, sequence (O43854 whole entry): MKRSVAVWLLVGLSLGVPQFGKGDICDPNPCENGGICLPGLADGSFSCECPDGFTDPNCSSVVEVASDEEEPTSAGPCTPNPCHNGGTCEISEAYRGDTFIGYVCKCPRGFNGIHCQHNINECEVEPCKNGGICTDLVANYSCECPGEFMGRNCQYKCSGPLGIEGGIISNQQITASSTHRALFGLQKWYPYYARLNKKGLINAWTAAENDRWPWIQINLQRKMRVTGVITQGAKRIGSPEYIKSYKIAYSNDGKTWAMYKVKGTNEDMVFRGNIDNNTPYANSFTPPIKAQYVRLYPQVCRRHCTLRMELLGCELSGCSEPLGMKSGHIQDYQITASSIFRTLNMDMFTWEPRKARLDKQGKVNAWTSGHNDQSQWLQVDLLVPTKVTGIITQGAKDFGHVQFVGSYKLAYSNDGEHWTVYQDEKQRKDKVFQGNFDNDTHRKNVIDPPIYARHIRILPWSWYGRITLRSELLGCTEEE
UniProt Q96IZ0, sequence (Q96IZ0 whole entry): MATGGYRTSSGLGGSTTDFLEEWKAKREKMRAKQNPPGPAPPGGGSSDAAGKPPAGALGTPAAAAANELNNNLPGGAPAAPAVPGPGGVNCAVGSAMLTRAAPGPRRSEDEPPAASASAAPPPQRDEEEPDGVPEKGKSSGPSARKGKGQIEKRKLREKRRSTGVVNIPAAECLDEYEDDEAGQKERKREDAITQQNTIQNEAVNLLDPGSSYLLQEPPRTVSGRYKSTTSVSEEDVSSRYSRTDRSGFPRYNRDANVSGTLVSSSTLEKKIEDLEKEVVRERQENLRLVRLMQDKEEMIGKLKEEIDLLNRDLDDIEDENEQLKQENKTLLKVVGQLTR
UniProt P34897, sequence (P34897 whole entry): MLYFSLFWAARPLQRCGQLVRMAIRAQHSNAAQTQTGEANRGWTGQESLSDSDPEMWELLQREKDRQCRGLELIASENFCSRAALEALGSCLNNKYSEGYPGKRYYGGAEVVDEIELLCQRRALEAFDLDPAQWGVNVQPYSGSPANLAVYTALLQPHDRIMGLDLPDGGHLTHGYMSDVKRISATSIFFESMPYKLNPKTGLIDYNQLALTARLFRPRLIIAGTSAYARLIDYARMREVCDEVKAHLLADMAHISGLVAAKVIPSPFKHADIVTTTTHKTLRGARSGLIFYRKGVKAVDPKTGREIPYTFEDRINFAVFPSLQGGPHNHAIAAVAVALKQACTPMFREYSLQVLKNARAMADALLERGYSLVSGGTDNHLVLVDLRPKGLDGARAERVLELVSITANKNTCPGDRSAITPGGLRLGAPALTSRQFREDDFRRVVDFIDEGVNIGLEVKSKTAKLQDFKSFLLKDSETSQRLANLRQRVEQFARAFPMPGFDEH

Target | lysine labeling ratio R10:1
UniProt Q16181 (lysine site: K408) | 3.83
FLNA (lysine site: K1801) (UniProt P21333) | 3.7
UniProt P26012 (lysine site: K515) | 1.07 (active)
IGF1R (lysine site: K887) (UniProt P08069) | 3.44
ITGA6 (lysine site: K511) (UniProt P23229) | 14.7
HSPD1 (lysine site: K469) (UniProt P10809) | 4.7
UniProt P62805 (lysine site: K13) | 2.71
FLNA (lysine site: K724) (UniProt P21333) | 1.76 (active)
SPTAN1 (lysine site: K1432) (UniProt Q13813) | 0.77 (active)
SHMT2 (lysine site: K302) (UniProt P34897) | 2.59
UniProt Q15149 (lysine site: K2411) | 4.67
AGRN (lysine site: K77) (UniProt O00468) | 1.69 (active)
BPTF (lysine site: K609) (UniProt Q12830) | 8.91
ALDOA (lysine site: K330) (UniProt P04075) | 2.76
ITGA6 (lysine site: K127) (UniProt P23229) | 1.74 (active)
SPTBN1 (lysine site: K1684) (UniProt Q01082) | 1.83 (active)
FLNB (lysine site: K1372) (UniProt O75369) | 2.69
EGFR (lysine site: K226) (UniProt P00533) | 11
LDLR (lysine site: K783) (UniProt P01130) | 3.22
IGSF3 (lysine site: K811) (UniProt O75054) | 3.23

Target | lysine labeling ratio R10:1
FLNA (lysine site: K1593) (UniProt P21333) | 2.69
EDIL3 (lysine site: K431) (UniProt O43854) | 1.29 (active)
PFAS (lysine site: K639) (UniProt O15067) | 1.58 (active)
ANXA3 (lysine site: K184) (UniProt P12429) | 1.13 (active)
PLS3 (lysine site: K315) (UniProt P13797) | 1.71 (active)
RPL14 (lysine site: K85) (UniProt P50914) | 1.23 (active)
LAMB1 (lysine site: K1579) (UniProt P07942) | 2.82
FAM120A (lysine site: K673) (UniProt Q9NZB2) | 1.15 (active)
CALD1 (lysine site: K119) (UniProt Q05682) | 2.67
ANXA2 (lysine site: K204) (UniProt P07355) | 7.37
ITGB1 (lysine site: K91) (UniProt P05556) | 1.53 (active)
UniProt P55285 (lysine site: K121) | 4.12
NUMA1 (lysine site: K1475) (UniProt Q14980) | 5.25
TNFRSF10B (lysine site: K72) (UniProt O14763) | 3.31
PAWR (lysine site: K227) (UniProt Q96IZ0) | 1.06 (active)
EDIL3 (lysine site: K263) (UniProt O43854) | 2.69
UniProt P68371 (lysine site: K58) | 2.53
RPL5 (lysine site: K284) (UniProt P46777) | 1.68 (active)
CSRP1 (lysine site: K178) (UniProt P21291) | 0.76 (active)
TKT (lysine site: K59) (UniProt P29401) | 4.48
